# Compound activity from PubChem.
# RBX1-CUL1 inh – blocks human RBX1-Cullin-1 di-ubiquitin formation. P62877+Q13616. in vitro K48 di-Ub FRET, acceptor:donor ratio, 45 min. inhibition, % at 10 µM. 140,000 tested, 0.6% active; in the data active means inhibition above about 25%
# Target sequence (P62877 whole entry, looked up): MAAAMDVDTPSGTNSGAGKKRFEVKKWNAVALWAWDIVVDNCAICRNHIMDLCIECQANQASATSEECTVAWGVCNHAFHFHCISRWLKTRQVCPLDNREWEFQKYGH
# Target sequence (Q13616 whole entry, looked up): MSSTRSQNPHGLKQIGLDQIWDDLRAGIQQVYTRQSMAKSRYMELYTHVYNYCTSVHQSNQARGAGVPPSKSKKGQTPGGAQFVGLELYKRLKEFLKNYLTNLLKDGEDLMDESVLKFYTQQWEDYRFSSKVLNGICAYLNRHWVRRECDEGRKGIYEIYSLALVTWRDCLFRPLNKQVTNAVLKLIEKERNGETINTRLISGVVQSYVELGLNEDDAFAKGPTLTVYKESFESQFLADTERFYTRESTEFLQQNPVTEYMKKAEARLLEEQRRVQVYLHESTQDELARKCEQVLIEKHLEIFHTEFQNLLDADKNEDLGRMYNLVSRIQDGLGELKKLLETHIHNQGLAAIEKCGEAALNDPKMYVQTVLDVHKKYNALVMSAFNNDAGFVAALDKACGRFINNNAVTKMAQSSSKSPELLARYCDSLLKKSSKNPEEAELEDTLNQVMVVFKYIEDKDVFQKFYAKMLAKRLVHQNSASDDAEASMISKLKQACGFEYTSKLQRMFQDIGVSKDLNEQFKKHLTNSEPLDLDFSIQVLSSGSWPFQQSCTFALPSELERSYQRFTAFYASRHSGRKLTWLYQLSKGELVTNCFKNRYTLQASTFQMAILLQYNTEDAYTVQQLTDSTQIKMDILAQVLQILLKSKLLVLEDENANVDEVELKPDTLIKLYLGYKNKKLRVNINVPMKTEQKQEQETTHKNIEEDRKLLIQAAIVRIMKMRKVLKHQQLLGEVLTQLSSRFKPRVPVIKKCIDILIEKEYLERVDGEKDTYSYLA
# Starred values were filed as active, the others as inactive. The entries come from a sample that favours hits as a whole.
SMILES,RBX1-CUL1 inh
CCOC(=O)c1cc(-c2ccc(/C=C3/C(=O)ON=C3C)o2)ccc1Cl,-2.1
CCc1ccc2c(Cl)c(C(=O)N/N=C/c3ccccc3O)sc2c1,-3.3
Cc1cccn2c(=O)c3cc(C(=O)NCc4cccnc4)c(=N)n(Cc4ccncc4)c3nc12,1.8
CCN(CC)c1ccc(/C=C2\SC(=S)N(N)C2=O)cc1,55.1*
Cc1ccc(N2C(=O)NC(=O)/C(=C\c3cc(Br)c(Sc4ccc(Cl)cc4)o3)C2=O)cc1,99.6*
Cc1c(C(=O)O)cccc1-c1ccc(CC2=NC(=O)N(c3cccc(Cl)c3)C2=O)o1,-3.2
Cc1cccc(COc2ccccc2/C=C2\C(=O)NN(c3ccccc3)C2=O)c1,8.2
Nc1nc2ncc([N+](=O)[O-])cn2n1,-4.4
O=S(=O)(NCCC1=CCCCC1)c1ccccc1,-5.3
O=C(CN1C(=O)C2C3C=CC(O3)C2C1=O)c1ccccc1 (stereo not given),4.9
N=C1/C(=C/c2ccc(-c3ccccc3)o2)C(=O)N=C2SC(C(F)(F)F)=NN12,60.0*
Cc1ccccc1C1(CC(=O)N2CCN(c3ncccn3)CC2)CC(=O)N(Cc2ccccc2)C1=O (stereo not given),4.0
O=C(CSc1ncccc1C(=O)O)c1ccc(O)c(O)c1,30.7*
Cc1ccc(/C=c2/sc3n(c2=O)C(c2ccc(C)cc2)C2=C(N=3)c3ccccc3CC2)cc1 (stereo not given),3.2
O=[N+]([O-])c1sccc1-c1ccsc1,29.4*
Cc1cc(N=C2NC(=O)/C(=C\c3ccc(Br)o3)S2)ccc1Cl,4.0
O=C1CC(NC2CCN(Cc3ccco3)CC2)CN1C1Cc2ccccc2C1 (stereo not given),2.6
O=C1C(C2Nc3ccccc3C2=O)=Nc2ccccc21 (stereo not given),-0.1
N=C1/C(=C/c2ccc(-c3ccc(F)cc3)o2)C(=O)N=C2SC(C(F)(F)F)=NN12,93.2*
CCC1(N)C(=O)c2ccccc2C1=O,6.6
O=C(Nc1ccc(OCCOc2ccccc2)cc1)c1ccco1,13.2
S=c1[nH]c2c(Cl)c(Cl)c(Cl)cc2o1,19.7
COc1ccc(S(=O)(=O)NCC2CCCN(C(=O)c3c(C)noc3C)C2)cc1 (stereo not given),7.3
CCC(CC)c1nn2c(N)c(C=C3C=CC(=O)C(OC)=C3)c(=O)nc2s1,11.7
Cc1cc(/C=C2/SC(=S)N(CC(=O)O)C2=O)c(C)n1-c1ccccc1,15.8
SMILES,RBX1-CUL1 inh
N#Cc1c(N)[n+]([O-])c2cc(NCCO)c(F)cc2[n+]1[O-],28.0*
Cc1ccc(N=C2S/C(=C\c3ccc(O)cc3)C(=O)N2c2ccc(C)cc2)cc1,-8.6
CCC1CCc2c(sc(NC(=O)c3cc(-c4ccco4)nc4ccccc34)c2C(N)=O)C1 (stereo not given),42.7*
Cc1ccc(CN2C(=O)S/C(=C\c3ccc(-c4ccc(C(=O)O)c(Cl)c4)o3)C2=O)cc1,69.4*
Cc1ccc(C(=O)C(OC(=O)c2ccc(N(C)C)cc2)c2ccccc2)cc1C (stereo not given),-1.5
CC1=NN(c2ccccc2)C(=O)C1N=Nc1cc(Cl)ccc1C(F)(F)F (stereo not given),-6.7
Cc1ccccc1N=C/C=C1\N(C)c2ccccc2C1(C)C,-4.4
CC(=O)Nc1ccc(Oc2cc(NC(=O)c3ccccc3)cc([N+](=O)[O-])c2)cc1,6.7
COc1ccccc1CCN1CCCC(CN(C)C(=O)Cn2cncn2)C1 (stereo not given),1.5
COc1ccc(/C=C2\N=C(c3ccccc3)OC2=O)cc1[N+](=O)[O-],0.1
COc1ccc(CCNC(=S)Nc2c(Cl)cncc2Cl)cc1OC,6.0
O=C1NC(=S)N(c2ccccc2F)C(=O)/C1=C/c1cccn1-c1cccc(C(=O)O)c1,100.9*
COc1ccc2c(=O)c(Br)cccc2c1OC,2.9
N#C/C(=C\c1ccc(Cl)s1)C(N)=O,2.9
O=C1CCC(=O)N1CNc1ccc(Cl)c(Cl)c1,0.0
CCc1ccc(C2C(C(=O)c3ccc4c(c3)CC(C)O4)C(=O)C(=O)N2CCOC)cc1 (stereo not given),14.8
COc1cccc(C=C2C(=O)c3ccccc3C2=O)c1OC(C)C,-7.5
CNC(=S)Nc1ccc(C)cc1,3.9
O=C(Nc1ccc2nc(SCC(=O)N3CCOCC3)sc2c1)c1ccc(Br)cc1,-9.7
COc1ccc(-c2cc(-c3ccccc3)nc3sc(C(=O)Nc4cc(C)ccc4C)c(N)c23)cc1,0.4
CC1CN(CC(O)COc2ccc3c(c2)OCO3)CC(C)O1 (stereo not given),-4.7
O=C(Nc1ccc2nc(SCC(=O)N3CCOCC3)sc2c1)c1cccc(Br)c1,26.9*
CCCCCC(=O)Nc1sc2c(c1C(N)=O)CCC(C)C2 (stereo not given),3.7
Cc1nc2sc3c(c2c2nnc(-c4ccccc4)n12)CCC3,0.3
CCN(CC)c1ccc(/C=C2\SC(=Nc3ccc(Cl)c(Cl)c3)NC2=O)o1,28.8*
SMILES,RBX1-CUL1 inh
COc1ccc(Br)cc1CNc1ccc2[nH]c(=O)[nH]c2c1,0.7
CCc1cccc(CC)c1NC(=O)Cn1cnc2c(Cl)cc(Cl)cc2c1=O,-2.5
CC(=O)c1coc2ccc3ccccc3c2c1=O,5.5
Cc1c(Cl)cccc1NC(=S)N1CCCC(CO)C1 (stereo not given),7.3
Cc1c(C(c2ccc(Br)cc2)C2C(=O)Oc3ccccc3C2=O)c(=O)n(-c2ccccc2)n1C (stereo not given),-2.7
COc1ccc(OC)c(C2c3c(n[nH]c3C)OC(=N)C2C#N)c1 (stereo not given),3.7
Cc1[nH][nH]c(=O)c1C(c1c(C)[nH][nH]c1=O)c1cn(Cc2ccccc2Cl)c2ccccc12,67.8*
CN(C)S(=O)(=O)c1ccc(C(=O)Nc2cc(C(F)(F)F)cc(C(F)(F)F)c2)cc1,-2.2
c1ccc(Cc2nnc3sc(-c4cnccn4)nn23)cc1,-0.3
CC(=O)N(C)C1C(=N)N(Cc2ccccc2)C(=O)NC1=O (stereo not given),-6.5
O=C(O)CCSc1ncnc2ccccc12,8.2
CCOc1ccc(NC(=O)CN2CCN(C3CCCCC3)C(=O)C2=O)cc1,57.8*
CCOc1cc(/C=C2\C(=O)NN(c3ccccc3)C2=O)cc(Br)c1OCCCOc1cccc(C)c1,34.6*
CC(=O)Oc1ccc2c(=O)c(Oc3ccc(C(=O)O)cc3)coc2c1,-0.6
CCOc1ccc(NC(=O)C2CC2)cc1,-13.1
Cc1cc2nnc(Sc3ncnc4scc(-c5ccc(Cl)cc5)c34)n2c2ccccc12,-7.4
Cc1ccc2c(c1)nnn2S(=O)(=O)c1ccc(C(C)(C)C)cc1,0.0
c1ccc2nc3c(nc2c1)c1ccccc1n3CN1CCCCC1,1.7
Cc1ccc(-n2c(C)nnc2SCC(=O)N2C(C)CCCC2C)cc1C (stereo not given),-3.6
CC(=O)Oc1cccc(/C=C2/C(=O)NN(c3ccc(C)c(C)c3)C2=O)c1,1.6
O=C1CCCc2c1c1ccccc1c(=O)n2Cc1ccccc1,5.4
CC(C)c1n[nH]c2c1CN(C(=O)CN(C)C1CCS(=O)(=O)C1)CC2 (stereo not given),14.4
O=C(c1cn(CC2CCCO2)nn1)N1CCCN(Cc2cccs2)CC1 (stereo not given),-0.2
CC1(C)CC(=O)C2=C(C1)OC(=N)C(C#N)C2c1ccc(Cl)cc1Cl (stereo not given),-6.1
C=CCS/C(N)=N\N=C\c1ccsc1,-2.7
CCCCC(=O)N1CC2(CC)CN(C(=O)CCCC)CC(CC)(C1)C2=O,-2.9
COC(C(=O)N1CCc2c(cnc(C)c2CNC(=O)CSc2ccccc2)C1)c1ccccc1 (stereo not given),3.4
O=C(N1CCOCC1)N1CCc2[nH]nc(COc3cccc(Cl)c3)c2C1,5.3
